Compounds with a hit are over-represented: about 11% of the library has one in this group of screens.
FLuc inh: inhibitors of firefly (Photinus pyralis) luciferase; 76,000 compounds, 2.5% hits; AID 1347043; P08659; Potency, µM (series often up to 115 µM), hits mostly inhibitors; purified P. pyralis luciferase, luminescence, biochemical; note: nearly all actives have a fitted effect of over 65% in size
Target sequence (P08659 whole entry, looked up): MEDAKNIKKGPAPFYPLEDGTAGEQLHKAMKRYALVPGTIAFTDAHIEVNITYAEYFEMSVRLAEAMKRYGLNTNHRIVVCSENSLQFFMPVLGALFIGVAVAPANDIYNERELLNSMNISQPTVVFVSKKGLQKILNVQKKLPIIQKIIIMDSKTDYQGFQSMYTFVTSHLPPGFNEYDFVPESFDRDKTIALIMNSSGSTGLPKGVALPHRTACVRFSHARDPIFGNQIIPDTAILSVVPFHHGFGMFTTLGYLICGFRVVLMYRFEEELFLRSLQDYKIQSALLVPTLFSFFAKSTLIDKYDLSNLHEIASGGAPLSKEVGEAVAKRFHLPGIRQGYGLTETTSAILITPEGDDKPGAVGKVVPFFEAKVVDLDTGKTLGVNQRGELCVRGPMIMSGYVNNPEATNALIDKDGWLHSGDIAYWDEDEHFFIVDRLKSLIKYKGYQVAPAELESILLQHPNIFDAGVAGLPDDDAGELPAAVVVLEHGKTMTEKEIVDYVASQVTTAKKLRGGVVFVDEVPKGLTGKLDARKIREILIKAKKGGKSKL
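Biochemical qHTS: compound (6-point titration) added to 10uM D-luciferin plus 10uM ATP in Tris acetate pH 7.5 buffer with Mg, Tween-20 and BSA, then purified enzyme at 10nM; light output imaged.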
NPR1 antag: human Npr1 receptor antagonism | HEK293 hNpr1 GloSensor cGMP, ANP-stimulated luminescence | Potency, µM (highest dose often 46.3 µM), without a hit: at the highest dose activity change, negative = inhibition, usual class: inhibitors | 76,000 compounds, 1.6% hits; calls by dose curve; note: nearly all actives have a fitted effect of over 60% in size
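HEK293 cells stably expressing human Npr1 and cGMP GloSensor pGS-40F, loaded 2 h with 2% GloSensor reagent, given compound 30 min at room temperature. Luminescence read before and 20 min after 0.1 nM hNppA.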
HEK293 tox: kills HEK 293 cells; HEK 293 viability, ATP luminescence (CellTiter-Glo), 48-72 h; Potency, µM (titrated, usually from 115 µM), for the others: at the highest dose activity change, negative = cytotoxicity, hits mostly inhibitors; 94,000 compounds, 6.6% hits; AID 1345083; note: nearly all actives have a fitted effect of over 60% in size
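HEK 293 cells seeded at 250 cells/well were exposed to compound for 48 or 72 hr at 37 degree Celsius. Viability taken as ATP content by CellTiter-Glo luminescence.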
3T3 cytotox: kills NIH 3T3 cells; NIH 3T3 viability, CellTiter-Glo ATP luminescence, 48-72 h; Potency, µM (doses to about 96.7 µM), without a hit: top-dose activity change, negative = cytotoxicity, hits mostly inhibitors; 94,000 compounds, 4.3% hits; AID 1345082; note: nearly all actives have a fitted effect of over 55% in size
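Cytotoxicity is measured as loss of cellular ATP: NIH 3T3 cells (400/well) are exposed to compound for 48 or 72 hr at 37 °C, then CellTiter-Glo luminescence is imaged after 10 min at room temperature.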
Starred values were filed as active, the others as inactive; i = inactive; u = inconclusive; x = no result shown; ! = not confirmed by another sample; [ ] = another dose, or the depositor's remark. Unless noted, calls come from the whole dose curve; as a rule, active = well fitted curve in the direction sought with a large enough effect; inconclusive = small, poorly fitted or top-dose-only effect, or another doubt; inactive = no such curve, though single readings can be large; an effect the other way counts as inactive or inconclusive. % is set by controls: 0 for no effect and ±100 for the full control effect; potency is the fitted concentration of half-maximal effect.

SMILES	FLuc inh	NPR1 antag	HEK293 tox	3T3 cytotox
COC(=O)c1ccc2nc(C[C@@H]3C[C@@H](C(C)C)[C@H](CNC4CCOCC4)C=C3C)[nH]c2c1	i	1.2%	u	u
Cc1cccc(CNC(=O)Cc2ccc(N(Cc3ccc(F)cc3)C(=O)c3ccco3)cc2)c1	i	-14.7%	u	39.8µM*
C=CCO[C@@H]1CCN2C(=O)c3cc(-c4cc(Cl)ccc4OC)ccc3NC(=O)[C@H]12	i	-15.7%[70.6 µM]	63.1µM*	100µM*
O=C(Nc1ccc(Cl)cc1Cl)N1CCc2[nH]c3ccc(F)cc3c2C1	i	-16.8%	u	u
Cc1oc2c(c1C(=O)N1CCCCCC1)CN(Cc1cccc(F)c1)CC2	i	-3.9%	u	u
O=C(NCc1cccnc1)c1nc(-c2ccc(F)cc2)c2ccccn12	i	-2.6%	u	u
O=C(NCCN1CCOCC1)C1CCCCc2nnc(-c3ccccc3)n21 (stereo not given)	x	x	-1.5%	-14.7%
CCc1[nH]c2ccc(CNC(=O)Cc3cnc4c(C)cccn34)cc2c1C	u	7.08µM*	u	u
CC(=O)Nc1cccc(-c2ccc3c(n2)CN(Cc2ccccc2)C(=O)CO3)c1	i	-0.4%[70.6 µM]	u	u
Cc1noc(C)c1-c1cc2cc(CNC(C)C)oc2c(NC2CCN(C)CC2)n1	i	-1.9%[70.6 µM]	63.1µM*	u
CC(C)c1nc2c(c(-c3ccc(Cl)cc3)n1)CCN([S+](=O)([O-])c1cccs1)CC2	x	x	u	-18.5%
O=C(Nc1ncc(-c2cccc(F)c2)c2c1OCC2)c1ccc(F)c(Cl)c1	i	-12.9%[70.6 µM]	35.5µM*	u
Cn1cc(CN2CCN(c3cnccn3)CC2)c(-c2ccc(C3CCCCC3)cc2)n1	22.4µM*	5.5%	25.1µM*	79.4µM*
COc1ccc(C(=O)N2CCC3(C2)C(=O)N(CCc2ccccc2)c2ccccc23)cc1 (stereo not given)	i	u	39.8µM*!	u
CC(C(=O)N1CCCN(c2cc(-c3ccccc3)[nH]n2)CC1)c1ccccc1 (stereo not given)	i	-18.8%	u	u
COc1ccc(Nc2ccnc(N3CCC(NC(=O)c4ccccc4C)CC3)n2)cc1	x	x	39.8µM*	39.8µM*
Cn1c2c(c3ccccc31)CN(C(=O)Nc1ccccc1)CC2	i	-16.7%	-10.1%	u
CCc1ccc(C(=O)NC2CCN(c3cc(-c4ccc(F)cc4)[nH]n3)C2)cc1 (stereo not given)	i	-14.7%	u	u
COc1ccc(Nc2cc3c(cn2)CN(CCc2ccccc2)CCN3)cn1	i	-6.6%[70.6 µM]	63.1µM*	50.1µM*
COc1ccccc1Cn1ccn2nc3c(c2c1=O)CCCC3	i	-4.5%	44.7µM*	u
CN1Cc2c(cc(N3CCOCC3)nc2-c2cccc(C(F)(F)F)c2)C1=O	i	-17.4%[70.6 µM]	-40.3%[172 µM]	5.62µM*
Cc1noc(C)c1-c1cc2c(cc(C)n2C)c(NC2CCN(C)CC2)n1	i	-2.1%[70.6 µM]	u	u
CC(C(=O)NCCc1ccccc1)N1C(=O)COc2ccc(C(=O)COc3ccc(Cl)cc3)cc21 (stereo not given)	i	-3.9%	44.7µM*	u
O=C(NC1CCCCC1)N1c2ccccc2CC1c1noc(C2CCOCC2)n1 (stereo not given)	i	2.4%	-21.1%	-14.3%
COC(=O)[C@@H]1Cc2c([nH]c3ccccc23)[C@H]2C[C@@H](NCCCn3ccnc3)C[C@@H](c3cccc(Cl)c3)N21	i	-12.0%	28.2µM*	17.8µM*
SMILES	FLuc inh	NPR1 antag	HEK293 tox	3T3 cytotox
O=C(NCCCc1ccccc1)c1nc2cccnc2n(C2CC2)c1=O	x	x	-9.6%	-21.5%
COc1ccc(C(=O)NC2CCCN(c3cc(-c4ccc(Cl)cc4)[nH]n3)C2)cc1 (stereo not given)	u	-25.0%	u	35.5µM*
O=C(NC[C@H]1Cn2c(-c3ccc(Cl)cc3)cnc2CO1)C1CCCC1	i	-12.8%[70.6 µM]	u	u
Cc1ccc2c(C)c(C(=O)N3CC[C@H](O)[C@@H](O)C3)oc2c1	i	2.6%	-18.9%	-12.1%
O=C1NC2(CCN(CC3CCCCC3)CC2)COc2ccccc21	i	3.6%[70.6 µM]	35.5µM*	79.4µM*
COc1cccc(-c2nccc3c(=O)cc(N(C)C)oc23)c1	i	-5.1%[70.6 µM]	-0.7%[230 µM]	70.8µM*
N#Cc1ccc(CN2CCC[C@H]2c2nc(-c3ccnc(N4CCOCC4)c3)no2)cc1	i	u	u	-26.4%[138 µM]
COc1ccc(-c2cc(N3CCCC(NC(=O)c4ccccc4Cl)C3)n[nH]2)cc1 (stereo not given)	44.7µM*	-3.6%	u	u
COc1ccc(-c2cc(N3CCCN(C(=O)c4cccc(F)c4)CC3)n[nH]2)cc1	i	-0.7%	u	-8.4%
COc1ccc(NC(=O)C2(C)CCCc3cnc(Nc4ccccc4)nc32)cn1 (stereo not given)	i	-21.0%[70.6 µM]	89.1µM*	79.4µM*
COc1ccc(C(=O)NC2CCN(c3cc(-c4ccc(Cl)cc4)[nH]n3)C2)cc1F (stereo not given)	i	-7.3%	39.8µM*	u
COc1ccccc1-c1cc(C(=O)NCC2CC2)c2cnn(C)c2n1	x	x	-8.3%	-27.8%
CCn1nccc1C(=O)NCCn1ccn2nc(-c3ccc(C)c(C)c3)cc2c1=O	3.98µM*	-2.0%	25.1µM*	-28.6%
CC1=NS(=O)(=O)N(C)C=C1C(=O)OCc1nc(-c2ccc(Cl)cc2)no1	u	10µM*	u	-29.5%
Cc1cccc(N2Cc3c(ncnc3N3CCC(N4CCCCC4)CC3)N(C)CC2=O)c1	x	x	-0.5%	-29.4%
COc1cccc(CN2Cc3cc(NC(=O)c4ccccc4)ccc3OC(C)C2=O)c1OC (stereo not given)	i	-11.8%	u	u
COc1cccc(C(=O)Nc2ccc3c(c2)CN(Cc2cccc(OC)c2OC)C(=O)C(C)O3)c1 (stereo not given)	i	-18.5%	28.2µM*	35.5µM*
NC(=O)c1cccc(-c2ccc3c(n2)CN(Cc2nc4ccccc4s2)C(=O)CO3)c1	i	-21.5%[70.6 µM]	79.4µM*	u
COc1ccccc1-c1noc(-c2nc(-c3ccncc3)no2)n1	i	-5.1%	-2.3%	4.5%
c1ccc2sc(N3CCCN(Cc4cc5n(n4)CCNC5)CC3)nc2c1	u	2.8%	35.5µM*	u
Cc1cccc2c1nc1n2[C@@H](CNCc2nc3ccccc3n2C)COC1	i	u	u	100µM*
Cc1nc(CN2Cc3nc(-c4cnn(Cc5ccccc5)c4)ccc3OCC2=O)cs1	i	u	u	-29.0%[138 µM]
O=C(c1ccc(Cl)nc1)N1CCC(c2nn(-c3ccc(Cl)cc3)c(=O)[nH]2)CC1	i	-7.9%	-2.6%	4.8%
COC(=O)c1ccc2nc(C[C@@H]3C[C@@H](C(C)C)[C@H](CN)C=C3C)[nH]c2c1	i	-10.2%[70.6 µM]	u	63.1µM*

High-throughput results as filed in PubChem BioAssay.
